# About 430 (29%) of roughly 1,500 compounds were called active. No rule for the calls is given here. Not all results are given here. Entries with a potency or affinity are not part of this list.
# Assay: glucose-independent GLuc insulin release activation – cell-based, INS-1E, Gaussia luciferase, luminescence, cherry-pick, counter-screen for glucose-dependent insulin secretion activators, dose response (AID 977606);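 also: 0% = median of neutral control wells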
# Settings: INS-1E Gaussia luciferase insulin secretion, no glucose, 100% = twice neutral-control luminescence; series mostly up to 35 µM; activation: at the top concentration
row,SMILES,activation
1,COCCNc1nc(N2CCCCC2)c2cnn(C)c2n1,7.01% (inactive)
2,COc1cc2c(cc1OC)C(Cc1ccc(O)cc1)N(C)CC2 (configuration not stated),-9.53% (inactive)
3,COc1cc2c(cc1OC)C(Cc1ccc(O)cc1)NCC2 (configuration not stated),-1.37% (inactive)
4,c1ccc(-c2nc(NCC3CC3)nc3ccsc23)cc1,7.35% (inactive)
5,CN1CCCCC(NC(=O)c2ccccc2)C1=O (configuration not stated),9.94% (inactive)
6,Cc1nccn1-c1ncnc2sc3c(c12)CCCC3,-5.65% (inactive)
7,COc1ccccc1CSc1nc2c(c(=O)n(C)c(=O)n2C)n1C,-8.58% (inactive)
8,COC(=O)c1ccc(CNC(=O)CCc2c[nH]c3ccccc23)cc1,-10.2% (inactive)
9,Cc1nnc2c(NCCC(C)C)nc3ccccc3n12,-2.67% (inactive)
10,CCOC(=O)c1nc(NCc2cccnc2)c2ccccc2n1,-0.868% (inactive)
11,Cn1c(=O)n(Cc2ccccc2Br)c2ccccc21,27.3% (inactive)
12,CC(C)CCN1CC(O)=C(c2nc(-c3ccc(Cl)cc3)cs2)C1=N,4.45% (inactive)
13,C=CCNc1cc(C)oc(=O)c1C(=O)CCC,-6.6% (inactive)
14,COc1ccc(CNC(=O)C2Cc3c(-c4cccc(F)c4)ccnc3O2)cc1OC (configuration not stated),-55.6% (inactive)
15,COc1ccccc1Cn1c(=O)oc2ccccc21,1.4% (inactive)
16,COc1ccccc1CNS(=O)(=O)c1cc(-c2cc(C)no2)ccc1C(C)C,-7.45% (inactive)
17,COc1ccc(CN2CCOC2=O)cc1OC,-14.9% (inactive)
18,COC(=O)[C@]1(Cc2ccccc2)N[C@H](CN(C)C(=O)Nc2ccc(C)cc2)[C@@H]2C(=O)N(C)C(=O)[C@@H]21,-4.45% (inactive)
19,CCNc1nc(NC(C)C)nc(N(C)C#N)n1,-1.68% (inactive)
20,CC1CN(S(=O)(=O)c2cc(C(=O)NC(C)c3cccnc3)ccc2Cl)CC(C)O1 (configuration not stated),-5.54% (inactive)
21,COc1cc2c(cc1OC)[C@H](C)N(C(=O)NCc1ccccc1)CC2,-7.31% (inactive)
22,CC(=O)Nc1nc(C)nc(-c2ccccc2OC(C)=O)n1,25.7% (inactive)
23,Cc1ccc(C(CC(=O)O)NC(=O)c2ccc(S(=O)(=O)N3CC(C)OC(C)C3)cc2)cc1 (configuration not stated),-15.2% (inactive)
24,CCOC1=C2[C@H](c3ccc(C)cc3)N(S(=O)(=O)c3ccc(C)cc3)C[C@H]2n2c(=O)n(-c3ccccc3)c(=O)n2C1,0.601% (inactive)

row,SMILES,activation
1,CC(=O)c1cccc(-c2csc3ncnc(Sc4nnnn4C)c23)c1,1.21% (inactive)
2,CN1C(=O)NC(c2ccc(O)cc2)C2=C1CN(c1ccccc1)C2=O (configuration not stated),-1.76% (inactive)
3,Cc1ccc(NC(=O)c2ccccc2-c2ccccc2C(=O)O)cc1C,2.93% (inactive)
4,O=C(CC(NC(=O)c1ccccc1)c1ccccc1)Nc1cccc2ccccc12 (configuration not stated),-12.6% (inactive)
5,C=C(C)C1Cc2c(C)nn(-c3cccc4cccnc34)c2C1 (configuration not stated),6.7% (inactive)
6,O=C(COc1ccc(Cl)cc1)NCCS(=O)(=O)N1CCN(c2ccccc2F)CC1,-13.2% (inactive)
7,O=C(COc1cccc2c1CCNC2=O)NC1CCCCC1,-5.65% (inactive)
8,COc1ccc(CN(C)C(=O)CCN=C2NS(=O)(=O)c3ccccc32)c(OC)c1,3.04% (inactive)
9,CC(C)CC(=O)Nc1cccc(-c2nc3ncccc3o2)c1,-8.91% (inactive)
10,COc1ccc(Cc2nnc(NC(=O)Cc3cccs3)s2)cc1OC,25.7% (inactive)
11,CCOC(=O)c1oc2ccccc2c1NC(=O)c1ccco1,4% (inactive)
12,CCOC(=O)c1c(C)[nH]c(C(C)=NNC(=O)c2cccs2)c1C,-3.52% (inactive)
13,CCCCOc1ccc(SCCCN2CCOCC2)cc1,53.8% (inactive)
14,C/C(=N\NC(=O)CO/N=C(\C)c1cccs1)c1ccc(N)cc1,-3.9% (inactive)
15,Cc1ccnc(NS(=O)(=O)c2ccc(NC(=O)CCc3ccccc3)cc2)n1,4.42% (inactive)
16,FC(F)(F)c1ccc(Cl)c(-n2c(Cc3cccs3)n[nH]c2=S)c1,-10.4% (inactive)
17,COc1ccc(CNC(=O)C2Cc3c(-c4ccccc4)ccnc3O2)cc1OC (configuration not stated),11% (inactive)
18,O=C(OC1CCOC1=O)c1cc(-c2ccc(Cl)cc2)nc2ccccc12 (configuration not stated),8.02% (inactive)
19,COc1ccc(C2CNC(=O)C2)cc1OC1CCCC1 (configuration not stated),-4.37% (inactive)
20,O=S(=O)(NCc1ccccc1)c1ccc(S(=O)(=O)N2CCCCC2)cc1,-3.85% (inactive)
21,CCCn1c(O)c(N=NC(=O)c2cccnc2)c2cc(Br)ccc21,-27% (inactive)
22,COc1ccc(C(=O)N=C2CCC(C#N)=C3c4cc(OC)c(OC)cc4CCN23)cc1,-15% (inactive)
23,C=CCN=c1sc(C(=O)OC)cc(=O)n1CC=C,-3.79% (inactive)
24,CC(=O)C(C)n1c(CN(C)Cc2ccccc2)nc2c1c(=O)n(C)c(=O)n2C (configuration not stated),-4.37% (inactive)

row,SMILES,activation
1,COC(=O)C1CCN(c2cc(Cl)nc(N)n2)CC1,-11% (inactive)
2,O=C(NC(=S)NCC1CCCO1)c1ccc(Cl)cc1Cl (configuration not stated),0.701% (inactive)
3,COc1ccc(C(=O)Nc2ccccc2C(=O)NCC2CCCO2)cc1 (configuration not stated),5.62% (inactive)
4,O=C(Nc1ccc(Br)cc1)c1cc2ccccn2n1,7.83% (inactive)
5,COC(=O)c1c(C)oc(C)c1S(=O)(=O)Nc1ccc(C(C)C)cc1,-3.18% (inactive)
6,COc1ccc(/C=C/c2noc(-c3ccccc3OC(C)=O)n2)cc1,4.45% (inactive)
7,CCCCc1[nH]c(=O)c(C#N)c2c1CCCC2,-9.04% (inactive)
8,COC(=O)c1ccc(Oc2ccc(C(F)(F)F)cn2)cc1,4.53% (inactive)
9,c1cc2c(cc1CN1CCN(C3CCCCCC3)CC1)OCO2,1.19% (inactive)
10,CCOc1ncccc1C(=O)NCc1ccc(C)cc1,4.91% (inactive)
11,CCOc1ncccc1C(=O)NNC(=O)c1ccccc1-n1cccc1,-4.2% (inactive)
12,O=C(c1cccs1)N(Cc1ccccn1)Cc1ccco1,-8.86% (inactive)
13,COc1ccc2nc(CCN(C)C(=O)C3CCC(=O)N(Cc4cccc(F)c4)C3)[nH]c2c1 (configuration not stated),-15.1% (inactive)
14,CC1(C)CCCC(C)(C)N1CC(O)COCCOc1ccc(Br)cc1 (configuration not stated),0.686% (inactive)
15,Cc1ccc2c(c1)CCCN2C(=O)c1ccc2c(c1)OCO2,1.47% (inactive)
16,CN(C(=O)c1ccc2c(c1)SC1=NS(=O)(=O)CCN12)C(c1ccccc1)c1ccccc1,-6.46% (inactive)
17,CCOc1ccc(CCNC(=O)Cn2ccc3ccccc3c2=O)cc1OCC,-1.1% (inactive)
18,COc1cc(CN(C)c2ccc(S(=O)(=O)N3CCCC3)cn2)ccc1OC(F)F,1.77% (inactive)
19,CC(C)(C)C1=Nn2c(nnc2C2CCCCC2)SC1,11.8% (inactive)
20,COc1ccc(CCNC(=O)CCC(=O)c2cccs2)cc1OC,-22.3% (inactive)
21,COc1ccc(C2CC(=O)C(c3ccc(C)cc3)=CN2Cc2ccccc2)cc1 (configuration not stated),-10.9% (inactive)
22,CCN1CCN(c2nnc(-c3ccccc3)c3ccccc23)CC1,-5.54% (inactive)
23,CCn1cc(C(=O)O)c(=O)c2cc(F)c(N3CCN(C(=S)NC(=O)c4cccc(C)c4)CC3)cc21,-18% (inactive)
24,CCOC(=O)c1nn(-c2ccccc2)c2nc(Nc3ccccc3)cc(=O)n12,-13.5% (inactive)
